A number with no mark means an inactive call. Records with an inconclusive call do not appear. A call without a number means that no potency is given here. The source made the active and inactive calls. Unless noted, the call rests on the fitted dose curve; in most records, active means well fitted curve in the direction sought with a large enough effect; inconclusive means small, poorly fitted or top-dose-only effect, or another doubt; inactive means no such curve, though single readings can be large; an effect the other way counts as inactive or inconclusive.
Key:
[1] = molecular target: Thyrotropin receptor (Homo sapiens) (UniProt P16473); assay: qHTS Assay for Antagonists of the Thyroid Stimulating Hormone Receptor (AID 488980); further: series mostly up to about 58 µM
Sequence of Thyrotropin receptor (Homo sapiens) (P16473 whole entry, looked up): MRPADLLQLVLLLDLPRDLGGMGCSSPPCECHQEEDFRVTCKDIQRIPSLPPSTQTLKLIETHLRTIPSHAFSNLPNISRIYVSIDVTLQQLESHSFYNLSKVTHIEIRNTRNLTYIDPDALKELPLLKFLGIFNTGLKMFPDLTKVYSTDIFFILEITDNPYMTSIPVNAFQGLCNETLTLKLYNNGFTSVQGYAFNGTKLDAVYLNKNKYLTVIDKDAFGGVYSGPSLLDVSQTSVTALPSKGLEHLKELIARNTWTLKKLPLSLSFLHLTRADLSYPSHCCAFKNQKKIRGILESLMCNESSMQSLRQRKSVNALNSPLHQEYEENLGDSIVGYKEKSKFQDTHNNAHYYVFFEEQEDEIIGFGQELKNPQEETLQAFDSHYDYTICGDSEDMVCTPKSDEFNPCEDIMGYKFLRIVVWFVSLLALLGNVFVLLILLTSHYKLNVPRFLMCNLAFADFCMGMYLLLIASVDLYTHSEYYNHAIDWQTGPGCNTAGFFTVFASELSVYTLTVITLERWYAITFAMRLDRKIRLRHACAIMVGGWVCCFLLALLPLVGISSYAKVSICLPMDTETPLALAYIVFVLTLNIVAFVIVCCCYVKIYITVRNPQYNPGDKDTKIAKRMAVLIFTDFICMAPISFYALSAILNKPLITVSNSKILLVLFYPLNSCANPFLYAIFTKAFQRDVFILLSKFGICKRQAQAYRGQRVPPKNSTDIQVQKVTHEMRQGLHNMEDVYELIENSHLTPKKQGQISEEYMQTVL
Procedure, shortened: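 TSHR-transfected HEK293 cells (2000/well) in HEPES-buffered HBSS with 70 uM RO 20-1724 were stimulated with 4 nM TSH (EC80, final) in the presence of compound. cAMP was measured by HTRF competition after lysis and 30 min at RT.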

[2] = molecular target: D(1A) dopamine receptor (Homo sapiens) (UniProt P21728); assay: HTS Assay for Allosteric Agonists of the Human D1 Dopamine Receptor: Primary Screen for Agonists (AID 488981)
Sequence of D(1A) dopamine receptor (Homo sapiens) (P21728 whole entry, looked up): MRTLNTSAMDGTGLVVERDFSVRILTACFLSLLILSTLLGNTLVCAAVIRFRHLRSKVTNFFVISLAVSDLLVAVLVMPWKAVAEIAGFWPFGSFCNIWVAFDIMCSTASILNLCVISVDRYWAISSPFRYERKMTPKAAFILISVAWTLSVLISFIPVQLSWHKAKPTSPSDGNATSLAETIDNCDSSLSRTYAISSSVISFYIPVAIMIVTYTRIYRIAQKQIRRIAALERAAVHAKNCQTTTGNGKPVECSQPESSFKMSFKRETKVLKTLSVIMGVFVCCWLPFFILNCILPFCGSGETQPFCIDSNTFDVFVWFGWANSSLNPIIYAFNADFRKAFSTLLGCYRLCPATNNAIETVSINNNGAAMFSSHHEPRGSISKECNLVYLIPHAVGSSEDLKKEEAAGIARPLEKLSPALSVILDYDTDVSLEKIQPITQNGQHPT
Procedure, shortened: (§1)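 Calcium flux in an inducible, force-coupled HEK293 Trex D1 line (overnight at 30 C): agonist mode is the 180 s kinetic read after compound; potentiator mode is the following 180 s read after dopamine at EC20.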

[3] = molecular target: D(1A) dopamine receptor (Homo sapiens) (UniProt P21728); assay: HTS Assay for Allosteric Agonists of the Human D1 Dopamine Receptor: Primary Screen for Potentiators (AID 488982)
Procedure, shortened: as §1

[4] = molecular target: D(1A) dopamine receptor (Homo sapiens) (UniProt P21728); assay: HTS Assay for Allosteric Agonists of the Human D1 Dopamine Receptor: Primary Screen for Antagonists (AID 488983);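 further: calcium flux response to an EC80 dopamine challenge measured with no-wash dye; nearly all actives have a fitted effect of over 65% in size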
Procedure, shortened: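 Kinetic fluorescence at 1 cycle/sec tracked intracellular calcium in force-coupled, tetracycline-inducible HEK293 T-REx D1 cells. Loss of response to an EC80 dopamine dose, given 180 s after compound, marked antagonists.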

[5] = molecular target: ATP-dependent 6-phosphofructokinase (Trypanosoma brucei brucei) (UniProt O15648); assay: qHTS Assay to Find Inhibitors of T. brucei phosphofructokinase: hit validation (AID 492961);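 further: luminescence reports ADP formed as PFK phosphorylates fructose-6-phosphate with ATP; series mostly up to about 51 µM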
Sequence of ATP-dependent 6-phosphofructokinase (Trypanosoma brucei brucei) (O15648 whole entry, looked up): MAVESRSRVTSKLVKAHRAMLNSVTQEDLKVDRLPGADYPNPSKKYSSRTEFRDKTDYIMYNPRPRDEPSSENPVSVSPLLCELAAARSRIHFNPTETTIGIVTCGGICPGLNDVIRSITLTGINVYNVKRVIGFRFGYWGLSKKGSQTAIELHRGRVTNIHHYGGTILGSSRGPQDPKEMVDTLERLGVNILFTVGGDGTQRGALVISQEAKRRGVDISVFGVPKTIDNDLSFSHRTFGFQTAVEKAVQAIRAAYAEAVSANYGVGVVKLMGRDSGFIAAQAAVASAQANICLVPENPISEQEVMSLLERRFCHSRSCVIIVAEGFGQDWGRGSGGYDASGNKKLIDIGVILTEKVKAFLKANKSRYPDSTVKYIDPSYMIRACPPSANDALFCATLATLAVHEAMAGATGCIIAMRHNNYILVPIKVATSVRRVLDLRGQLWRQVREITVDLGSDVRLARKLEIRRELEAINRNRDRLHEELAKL
Procedure, shortened: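 ADP-Glo luminescence read-out of ADP formed by 1.25 nM PFK from 0.1 mM ATP and 0.5 mM F6P (TEA pH 8.0, 45 min, RT). Compounds titrated; activity normalized to no-enzyme and full-enzyme controls.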

[6] = Validation screen for small molecules that induce genotoxicity in human embryonic kidney (HEK293T) cells expressing luciferase-tagged ELG1 (AID 493106); further: potency means the concentration at half of the fitted maximal effect
Procedure, shortened: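 Cells were dispensed at 2,000 per well, then 23 nL compound or DMSO was pinned in. After 16 hr at 37 °C and 5% CO2, ONE-Glo reagent was added. Luciferase activity was measured following 30 min at room temperature.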

[7] = molecular target: ATPase family AAA domain-containing protein 5 (Homo sapiens) (UniProt Q96QE3); assay: Validation screen for small molecules that inhibit ELG1-dependent DNA repair in human embryonic kidney (HEK293T) cells expressing luciferase-tagged ELG1 (AID 493107); further: nearly all actives have a fitted effect of over 70% in size; further: potency means the concentration at half of the fitted maximal effect
Sequence of ATPase family AAA domain-containing protein 5 (Homo sapiens) (Q96QE3 whole entry, looked up, the tested form may be a part): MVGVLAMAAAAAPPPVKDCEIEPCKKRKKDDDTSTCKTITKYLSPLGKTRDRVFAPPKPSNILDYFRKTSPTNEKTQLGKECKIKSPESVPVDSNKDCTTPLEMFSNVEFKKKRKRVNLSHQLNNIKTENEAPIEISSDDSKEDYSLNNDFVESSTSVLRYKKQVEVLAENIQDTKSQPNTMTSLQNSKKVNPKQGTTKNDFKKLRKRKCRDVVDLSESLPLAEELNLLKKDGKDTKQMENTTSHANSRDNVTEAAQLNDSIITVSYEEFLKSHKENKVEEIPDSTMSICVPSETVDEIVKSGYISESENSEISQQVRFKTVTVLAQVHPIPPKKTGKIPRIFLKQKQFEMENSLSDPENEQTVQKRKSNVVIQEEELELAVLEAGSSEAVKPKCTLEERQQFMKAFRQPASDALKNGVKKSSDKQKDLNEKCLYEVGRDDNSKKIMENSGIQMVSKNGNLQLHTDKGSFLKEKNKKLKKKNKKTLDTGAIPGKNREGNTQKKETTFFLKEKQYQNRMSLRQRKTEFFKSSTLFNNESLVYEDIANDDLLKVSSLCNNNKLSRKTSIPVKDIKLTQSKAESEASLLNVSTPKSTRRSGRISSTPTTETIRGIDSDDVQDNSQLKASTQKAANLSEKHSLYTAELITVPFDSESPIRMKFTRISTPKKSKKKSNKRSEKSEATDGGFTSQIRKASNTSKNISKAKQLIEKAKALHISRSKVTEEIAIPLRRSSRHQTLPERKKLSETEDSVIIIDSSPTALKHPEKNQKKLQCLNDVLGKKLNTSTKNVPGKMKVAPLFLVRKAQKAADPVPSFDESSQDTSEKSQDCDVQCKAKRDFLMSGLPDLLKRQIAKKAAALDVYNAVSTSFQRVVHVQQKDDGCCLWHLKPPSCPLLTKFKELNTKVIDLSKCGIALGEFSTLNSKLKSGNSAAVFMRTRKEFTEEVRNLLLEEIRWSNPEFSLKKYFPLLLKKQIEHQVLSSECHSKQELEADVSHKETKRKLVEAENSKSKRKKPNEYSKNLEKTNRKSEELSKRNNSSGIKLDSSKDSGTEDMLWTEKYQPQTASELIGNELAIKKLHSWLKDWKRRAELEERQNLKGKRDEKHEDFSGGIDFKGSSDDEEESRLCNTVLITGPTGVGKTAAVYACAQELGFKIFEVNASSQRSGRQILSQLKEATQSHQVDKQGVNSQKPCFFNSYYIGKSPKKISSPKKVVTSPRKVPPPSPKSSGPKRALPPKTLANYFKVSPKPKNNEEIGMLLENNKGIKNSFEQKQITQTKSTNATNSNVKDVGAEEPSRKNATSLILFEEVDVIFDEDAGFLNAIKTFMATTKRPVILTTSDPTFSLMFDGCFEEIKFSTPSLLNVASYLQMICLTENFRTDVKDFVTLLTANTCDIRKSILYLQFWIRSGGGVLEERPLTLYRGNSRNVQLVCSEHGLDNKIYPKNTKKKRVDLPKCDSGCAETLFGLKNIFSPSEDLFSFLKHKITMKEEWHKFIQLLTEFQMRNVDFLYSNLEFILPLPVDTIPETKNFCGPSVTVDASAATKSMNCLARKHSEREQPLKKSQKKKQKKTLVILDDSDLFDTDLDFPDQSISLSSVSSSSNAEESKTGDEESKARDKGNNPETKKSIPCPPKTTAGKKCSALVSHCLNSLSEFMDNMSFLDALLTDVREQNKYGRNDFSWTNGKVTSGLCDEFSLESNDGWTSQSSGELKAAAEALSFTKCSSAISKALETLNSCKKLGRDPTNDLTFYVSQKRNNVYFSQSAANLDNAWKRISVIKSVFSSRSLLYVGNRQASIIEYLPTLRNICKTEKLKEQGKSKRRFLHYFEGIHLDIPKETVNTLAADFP
Procedure, shortened: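 Cells are dispensed in 1536-well format, then 5-fluorouridine and compound are pinned in. After a 16 hr incubation at 37 °C and 5% CO2, ONE-Glo is added and luciferase measured on a CCD imager.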

[8] = molecular target: Thyrotropin-releasing hormone receptor (Homo sapiens) (UniProt P34981); assay: qHTS for Small Molecule Agonists and Allosteric Enhancers of Human TRH Receptor: Validation Screen for Agonists (AID 493127;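 active means calcium activation more than 3 SD above the typical response in the agonist read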;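 further: intracellular calcium rise by fluo-8 fluorescence before TRH EC20 addition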); conditions: TRH receptor agonist cell assay; at 2 µM; stronger effect = higher value
Sequence of Thyrotropin-releasing hormone receptor (Homo sapiens) (P34981 whole entry, looked up): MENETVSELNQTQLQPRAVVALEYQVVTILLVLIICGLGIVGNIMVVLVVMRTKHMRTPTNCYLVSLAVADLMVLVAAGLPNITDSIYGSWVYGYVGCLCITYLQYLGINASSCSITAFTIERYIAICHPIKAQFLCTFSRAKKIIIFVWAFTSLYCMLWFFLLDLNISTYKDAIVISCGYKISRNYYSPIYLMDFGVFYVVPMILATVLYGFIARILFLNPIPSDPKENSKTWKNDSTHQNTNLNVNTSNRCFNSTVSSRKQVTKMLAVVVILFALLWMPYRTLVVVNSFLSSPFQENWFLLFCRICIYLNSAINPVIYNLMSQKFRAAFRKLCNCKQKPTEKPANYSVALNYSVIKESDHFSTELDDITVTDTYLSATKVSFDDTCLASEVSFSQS
Procedure, shortened: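 Compounds are added by online pintool to dye-loaded TRHR cells while fluorescence is recorded every second. A rise in calcium signal during the agonist read marks activation; a later 10 nM TRH addition (EC20) serves the separate enhancer mode.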

[9] = molecular target: Transient receptor potential cation channel subfamily V member 1 (Homo sapiens) (UniProt Q8NER1); assay: HTS Assay for Compounds that Act as Enhancers of the Vanilloid Receptor 1 (AID 488979)
Sequence of Transient receptor potential cation channel subfamily V member 1 (Homo sapiens) (Q8NER1 whole entry, looked up): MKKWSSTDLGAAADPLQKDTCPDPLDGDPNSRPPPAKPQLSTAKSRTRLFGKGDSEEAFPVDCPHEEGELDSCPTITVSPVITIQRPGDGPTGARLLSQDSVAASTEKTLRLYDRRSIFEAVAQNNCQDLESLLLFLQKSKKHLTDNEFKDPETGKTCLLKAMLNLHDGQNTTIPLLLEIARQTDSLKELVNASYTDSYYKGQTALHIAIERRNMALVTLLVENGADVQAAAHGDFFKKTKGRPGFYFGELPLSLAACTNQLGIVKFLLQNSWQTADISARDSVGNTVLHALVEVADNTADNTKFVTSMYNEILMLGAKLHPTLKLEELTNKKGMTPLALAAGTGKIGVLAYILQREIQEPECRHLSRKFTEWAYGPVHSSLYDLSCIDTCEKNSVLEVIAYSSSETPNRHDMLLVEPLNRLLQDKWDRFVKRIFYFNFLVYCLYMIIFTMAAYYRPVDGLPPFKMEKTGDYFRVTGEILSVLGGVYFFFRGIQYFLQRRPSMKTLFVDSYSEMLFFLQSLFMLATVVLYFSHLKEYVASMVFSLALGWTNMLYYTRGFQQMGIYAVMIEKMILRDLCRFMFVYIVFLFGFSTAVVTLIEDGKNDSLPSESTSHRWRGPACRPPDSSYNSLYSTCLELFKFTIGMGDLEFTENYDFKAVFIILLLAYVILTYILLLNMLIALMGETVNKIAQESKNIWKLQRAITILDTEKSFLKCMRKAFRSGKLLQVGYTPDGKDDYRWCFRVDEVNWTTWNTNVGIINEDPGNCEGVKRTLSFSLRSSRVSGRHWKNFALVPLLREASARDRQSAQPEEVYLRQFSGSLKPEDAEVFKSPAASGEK
Procedure, shortened: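 Calcium influx kinetics via Fluo-8 (480/520 nm) in TRPV1-expressing cells, 2000/well cultured overnight at 35.5C. Compound-alone read 3 min (agonist phase), followed by EC20 capsaicin challenge for 2 min (enhancer phase).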

| SMILES | outcome [1] | Potency [2] | Potency [3] | Potency [4] | outcome [5] | Potency [6] | Potency [7] | activation [8] [%] | outcome [9] |
| --- | --- | --- | --- | --- | --- | --- | --- | --- | --- |
| c1ccc(C2CN3CCSC3=N2)cc1 (centres undefined) | inactive | inactive | inactive | inactive | inactive | inactive | inactive | -0.188 | – |
| O=S(=O)(c1cccc2c(Cl)cccc12)N1CCCNCC1 | inactive | inactive | inactive | inactive | – | inactive | – | 1.56 | – |
| C[C@@H](NCCc1ccc(O)cc1)[C@@H](O)c1ccc(O)cc1 | – | inactive | inactive | – | – | inactive | inactive | 1.12 | inactive |
| N#CC(=C(\N)Sc1ccccc1N)/C(C#N)=C(/N)Sc1ccccc1N | inactive | inactive | inactive | inactive | – | inactive | – | 2.62 | – |
| CC(N)(Cc1ccc(O)c(O)c1)C(=O)O (centres undefined) | – | inactive | – | inactive | – | inactive | inactive | 0 | inactive |
| CCCn1c(=O)c2[nH]c(C3CCCC3)nc2n(CCC)c1=O | inactive | inactive | inactive | inactive | – | inactive | – | -3.88 | – |
| Nc1ccc(-c2nc3ccc(-c4nc5ccc(N)cc5[nH]4)cc3[nH]2)cc1 | inactive | inactive | inactive | inactive | – | inactive | inactive | 1 | – |
| O=C1NC(=O)c2cc(Nc3ccccc3)c(Nc3ccccc3)cc21 | inactive | inactive | inactive | inactive | – | inactive | 13 µM (active) | 6 | – |
| CC(N)=NCCCC[C@@H](N)C(=O)O | inactive | inactive | inactive | inactive | – | inactive | inactive | 1.31 | – |
| O=C(c1ccc2c(c1)OCCO2)N1CCCCC1 | inactive | inactive | inactive | inactive | – | inactive | – | -0.312 | – |
| COc1cc(N)c(Cl)cc1C(=O)OCCN1CCCCC1 | inactive | inactive | inactive | inactive | – | inactive | inactive | -2.44 | – |
| COc1cc(CC(=O)O)ccc1O | inactive | inactive | inactive | inactive | – | inactive | – | 0.125 | – |
| Nc1ccc(-c2ccc3ccccc3n2)cc1 | inactive | inactive | inactive | inactive | – | 2.59 µM (active) | – | 4 | – |
| N[C@H](C(=O)O)[C@H]1C[C@@H]1C(=O)O | inactive | inactive | inactive | inactive | – | inactive | inactive | 0.812 | – |
| CC(=O)N[C@@H](Cc1c[nH]c2ccccc12)C(=O)OCc1cc(C(F)(F)F)cc(C(F)(F)F)c1 | inactive | inactive | inactive | inactive | – | inactive | – | 2.62 | – |
| O=c1onc2cnc3ccccc3n12 | inactive | inactive | inactive | inactive | – | inactive | inactive | 0.875 | – |
| CCCCCCN(CCCCCC)C(=O)Cc1c(-c2ccc(F)cc2)[nH]c2ccccc12 | inactive | inactive | inactive | inactive | – | inactive | inactive | -4 | – |
| C=CCN1CCc2c(cc(O)c(O)c2Br)[C@@H](c2ccccc2)C1 | – | – | inactive | – | – | inactive | inactive | -5.81 | inactive |
| NS(=O)(=O)c1cccc2c1c([N+](=O)[O-])cc1nc(O)c(O)nc12 | inactive | inactive | inactive | inactive | – | inactive | inactive | 0.875 | – |
| CCSC(=N)N | inactive | inactive | inactive | inactive | – | inactive | inactive | 0.812 | – |
| N=C(N)c1ccccc1 | inactive | inactive | inactive | inactive | – | inactive | inactive | 1.19 | – |
| COc1ccc(CCN(C)CCc2ccc(OC)c(OC)c2)cc1OC | inactive | inactive | inactive | inactive | – | inactive | inactive | -4.19 | – |
| CN1C2CCC1CC(OC(c1ccccc1)c1ccccc1)C2 (centres undefined) | inactive | inactive | inactive | inactive | inactive | inactive | inactive | 1.5 | – |
| Cc1cccc(C(=O)NCN2CCN(c3ccccc3C#N)CC2)c1 | – | inactive | inactive | – | – | inactive | – | 0.562 | inactive |
| N=C(N)c1ccc(OCCCCCOc2ccc(C(=N)N)cc2)cc1 (tested in a mixture with another compound) | – | – | inactive | inactive | – | inactive | – | 1.31 | inactive |
| CSC(=N)N | – | inactive | inactive | inactive | – | inactive | – | – | – |
| CC(C)(C)c1ccc(/C=C/C(=O)Nc2ccc3c(c2)OCCO3)cc1 | – | inactive | inactive | inactive | – | inactive | – | – | – |
| COc1cc(/C=C(\C#N)C(=O)Nc2nnc(C(F)(F)F)s2)ccc1OCc1ccc(C(F)(F)F)cc1C(F)(F)F | – | inactive | inactive | inactive | – | inactive | inactive | – | – |
| Cc1cc(Cn2cnc3c2C[C@@H](C(=O)O)N(C(=O)C(c2ccccc2)c2ccccc2)C3)ccc1N | – | inactive | inactive | inactive | – | inactive | – | – | – |
